Many of the other results were omitted from the sample, so hits are more common in it than they were.
VACV mCherry inh – inhibitors of vaccinia virus infection (mCherry reporter signal); Vaccinia virus mCherry reporter infection, fluorescence; Potency, µM (top dose mostly 36.5 µM), for inactives: at the highest dose activity change, negative = inhibition, most hits filed as inhibitors; 310,000 compounds, 0.63% hits; AID 720579; calls by dose curve; tested in A549 cells; note: potency is the fitted concentration of half-maximal effect; % is set by controls: 0 for no effect and ±100 for the full control effect; nearly all actives have a fitted effect of over 35% in size
MARV entry inh – inhibitors of Marburg virus binding or cell entry | AID 540276 | Potency, µM (highest dose often 37.8 µM), without a hit: at the highest dose activity change, negative = inhibition, hits mostly inhibitors | Marburg virus pseudotyped entry inhibition, cell reporter | 300,000 compounds, 1.8% hits; calls by dose curve; tested in HEK293 cells; note: potency is the fitted concentration of half-maximal effect; % is set by controls: 0 for no effect and ±100 for the full control effect
Lassa entry inh – inhibitors of Lassa virus binding or cell entry; Potency, µM (highest dose often 37.9 µM), for inactives: at the top dose activity change, negative = inhibition, usual class: inhibitors; AID 540256; Lassa virus pseudotype entry inhibition, cell reporter; 300,000 compounds, 1.2% hits; calls by dose curve; tested in HEK293 cells; note: potency is the fitted concentration of half-maximal effect; % is set by controls: 0 for no effect and ±100 for the full control effect; nearly all actives have a fitted effect of over 50% in size
VACV Venus inh – vaccinia inhibition (Venus reporter); Vaccinia virus Venus reporter expression, fluorescence; Potency, µM (series often up to 36.5 µM), for the others: top-dose activity change, negative = inhibition, most hits filed as inhibitors; 330,000 compounds, 0.46% hits; calls by dose curve; tested in A549 cells; note: potency is the fitted concentration of half-maximal effect; % is set by controls: 0 for no effect and ±100 for the full control effect; nearly all actives have a fitted effect of over 30% in size
Shiga toxin inh – blocks Shiga toxin action in Vero cells | Vero cells, Shiga toxin protein synthesis inhibition reporter | 290,000 compounds, 9.2% hits | inhibition, % at 38.7 µM; in the data active = inhibition mostly above about 28%, no sharp cut-off; inactive = mostly below about 43%; note: 0% is about no effect
Cycloheximide cs – counter-screen for Shiga toxin inhibitors: cycloheximide protein synthesis inhibition. cell reporter, cycloheximide protein synthesis inhibition counterscreen. max response, %. 300,000 compounds, 12% hits. AID 2314; in the data active = max response mostly above about 13%, no sharp cut-off; inactive = mostly below about 14%; note: read at 38.3 µM for the half of the compounds with a filed dose; 0% is about no effect
An asterisk follows results filed as active; [ ] = remark or other dose.

How did CCOCN(C(=O)Cn1c(CC(C)C)nc2ccccc21)c1c(C)cccc1CC do in these assays?
VACV mCherry inh: 7%; MARV entry inh: inconclusive; Lassa entry inh: -19%[46.1 µM]; VACV Venus inh: -7%

How did Cc1sc2nc(CN3CCCCC3)nc(N3CCN(C(=O)c4ccco4)CC3)c2c1C do in these assays?
VACV mCherry inh: -7%; MARV entry inh: inconclusive; Lassa entry inh: 16%[46.1 µM]; VACV Venus inh: 10%; Shiga toxin inh: 20; Cycloheximide cs: -5

What do the screens show for `CCN1CCN(Cc2c(O)ccc3c2O/C(=C\C=C\c2ccccc2OC)C3=O)CC1`?
VACV mCherry inh: 6%; MARV entry inh: inconclusive; Lassa entry inh: -6%; VACV Venus inh: 40%; Shiga toxin inh: 97*; Cycloheximide cs: 57*

How did COc1cccc(/C=N/n2c(N)nc3ccccc32)c1OC do in these assays?
VACV mCherry inh: inconclusive; MARV entry inh: inconclusive; Lassa entry inh: -1%; VACV Venus inh: inconclusive; Shiga toxin inh: 37; Cycloheximide cs: 25*

What do the screens show for `COc1ccc(NC(=O)Nc2ccc(OC)cc2)cc1`?
VACV mCherry inh: -11%; MARV entry inh: 5%; Lassa entry inh: 18%; VACV Venus inh: -5%; Shiga toxin inh: 67*; Cycloheximide cs: 22*

Results for CCCc1cc2c(=O)c(-c3ccc4c(c3)OCCO4)coc2cc1OC(=O)c1ccco1 ?
VACV mCherry inh: inactive; MARV entry inh: inconclusive; Lassa entry inh: -26%; VACV Venus inh: -15%; Shiga toxin inh: 98*; Cycloheximide cs: 30*

What do the screens show for `N#CC(c1ccccc1O)N1N=C(c2ccccc2)CC1c1ccccc1` (configuration not stated)?
Shiga toxin inh: 97*; Cycloheximide cs: 63*

What do the screens show for `O=C(CN1CCOCC1)Nc1ccc(-c2nc3ccccc3[nH]2)cc1`?
MARV entry inh: inconclusive; Lassa entry inh: -3%; Shiga toxin inh: 76*; Cycloheximide cs: 27*

Results for O=C(N/N=C/c1cc2c(cc1Br)OCO2)c1cccnc1 ?
Shiga toxin inh: 31; Cycloheximide cs: 14

Results for Cc1cc(Br)ccc1NC(=O)COc1cc(=O)n(C)c2ccccc12 ?
VACV mCherry inh: -9%; MARV entry inh: 4%[46.1 µM]; Lassa entry inh: 0%[46.1 µM]; VACV Venus inh: -6%

What do the screens show for `CCN1CCN(Cc2ccc(NC(=O)c3ccc(C)c(NC(=O)c4nccn4C)c3)cc2C(F)(F)F)CC1`?
VACV mCherry inh: -10%; VACV Venus inh: inconclusive; Shiga toxin inh: -4; Cycloheximide cs: 6

Results for CCOc1ccc(CNC(=O)c2ccc3oc(=O)n(Cc4ccccc4)c3c2)cc1 ?
VACV mCherry inh: -15%; Lassa entry inh: 5µM*; VACV Venus inh: -11%

What do the screens show for `CC1CCCN(C(=O)CCCn2c(=S)[nH]c3ccccc3c2=O)C1` (configuration not stated)?
MARV entry inh: -20%; Lassa entry inh: 1%; Shiga toxin inh: -3; Cycloheximide cs: -8

Results for CC(=O)N1CCC(C(=O)N2c3ccccc3N=C(c3ccc4c(c3)OCO4)C2C(=O)NCc2ccccc2)CC1 (configuration not stated) ?
VACV mCherry inh: -2%; VACV Venus inh: -8%

How did CC(C)=CCC[C@@](C)(O)[C@H]1CC=C(C)CC1 do in these assays?
VACV mCherry inh: inactive; VACV Venus inh: -2%

Results for Cc1ccc(NC(=O)CCn2c(=S)oc3ccccc32)cc1 ?
VACV mCherry inh: inactive; MARV entry inh: 6%[46.1 µM]; Lassa entry inh: inconclusive; VACV Venus inh: -14%; Shiga toxin inh: -10; Cycloheximide cs: -3

How did CCN(C(=O)C(NS(=O)(=O)c1cccc2nsnc12)c1ccccc1)c1ccccc1 (configuration not stated) do in these assays?
VACV mCherry inh: -20%; MARV entry inh: inconclusive; Lassa entry inh: -16%[46.1 µM]; VACV Venus inh: -13%

Results for Cc1cccc(NC(=O)Nc2ccccc2)n1 ?
VACV mCherry inh: inactive; MARV entry inh: inconclusive; Lassa entry inh: 4%[46.1 µM]; VACV Venus inh: -8%; Shiga toxin inh: 43*; Cycloheximide cs: 23*

How did CCC(C)C(N)C(=O)N1CCCC1C(=O)NC(C(=O)O)C(C)CC (configuration not stated) do in these assays?
VACV mCherry inh: -14%; VACV Venus inh: -3%

Results for CN(C)c1ccc(/C=C/c2ccnc3c(Cl)cccc23)cc1 ?
VACV mCherry inh: -5%; VACV Venus inh: 27%

Results for Cc1[nH]c2ccccc2c1-c1nc2ccccc2[nH]c1=O ?
VACV mCherry inh: -5%; MARV entry inh: 29%[46.1 µM]; Lassa entry inh: inconclusive; VACV Venus inh: -7%; Shiga toxin inh: 64*; Cycloheximide cs: 9

How did O=C(CSc1ccncc1)NCC1Cc2cccc(-c3cncnc3)c2O1 (configuration not stated) do in these assays?
VACV mCherry inh: inactive; VACV Venus inh: -9%

What do the screens show for `Cc1ccc(N2CC(C(=O)N3CCC(C(=O)Nc4nnc(C(C)C)s4)CC3)CC2=O)cc1` (configuration not stated)?
VACV mCherry inh: inactive; MARV entry inh: 21%; Lassa entry inh: 7%; VACV Venus inh: -12%; Shiga toxin inh: -7; Cycloheximide cs: -1

What do the screens show for `COc1ccccc1NC(=O)c1cccc(S(=O)(=O)N2CCN(Cc3ccccc3)CC2)c1`?
VACV mCherry inh: -2%; MARV entry inh: -17%[46.1 µM]; Lassa entry inh: inconclusive; VACV Venus inh: -3%

How did Cc1ccc(CCC(=O)Nc2ccc(Br)cc2)o1 do in these assays?
Shiga toxin inh: 15; Cycloheximide cs: 18*

Results for O=C(CSc1nc(-c2ccccc2)ns1)NCC1CCCO1 (configuration not stated) ?
VACV mCherry inh: inactive; MARV entry inh: 7%[46.1 µM]; Lassa entry inh: inconclusive; VACV Venus inh: -21%; Shiga toxin inh: 65*; Cycloheximide cs: 45*

Results for Cc1ccccc1CNC(=O)c1ccc(Cn2c(SCc3ccccc3)nc3cccnc32)cc1 ?
VACV mCherry inh: -26%; Lassa entry inh: 17%[46.1 µM]; VACV Venus inh: -11%

What do the screens show for `CCc1ccc(NC(=O)c2nnn(Cc3cccc(C(F)(F)F)c3)c2N)cc1`?
VACV mCherry inh: -13%; MARV entry inh: 28%[46.1 µM]; Lassa entry inh: 1%[46.1 µM]; VACV Venus inh: 1%

How did COc1ccc(CC(=O)OCC(=O)Nc2ccc(C(=O)Nc3ccc(OC)cc3)cc2)cc1 do in these assays?
MARV entry inh: 3%; Lassa entry inh: 4%; Shiga toxin inh: 15; Cycloheximide cs: -1

Results for Cc1ccc(OCCSc2nnc(-c3cccs3)o2)cc1 ?
VACV mCherry inh: -5%; MARV entry inh: 16%[46.1 µM]; Lassa entry inh: -9%[46.1 µM]; VACV Venus inh: -6%

What do the screens show for `O=[N+]([O-])c1ccc(/C=C/c2ccc3ccccc3n2)cc1`?
VACV mCherry inh: -14%; MARV entry inh: inconclusive; Lassa entry inh: 2µM*; VACV Venus inh: -6%; Shiga toxin inh: 30; Cycloheximide cs: 21*

Results for COc1ccccc1C(=O)/C=C/c1ccc(N2CCCCC2)c([N+](=O)[O-])c1 ?
VACV mCherry inh: inconclusive; MARV entry inh: inconclusive; Lassa entry inh: inconclusive; VACV Venus inh: inconclusive; Shiga toxin inh: 99*; Cycloheximide cs: 62*

Results for N/C(=N\OC(=O)c1cccs1)c1ccc(Cl)cc1 ?
Shiga toxin inh: 135*; Cycloheximide cs: 55*

What do the screens show for `CNC(=O)/C(C#N)=C/c1ccc(-c2nc3ccccc3s2)o1`?
VACV mCherry inh: -1%; MARV entry inh: inconclusive; Lassa entry inh: 20%; VACV Venus inh: -2%; Shiga toxin inh: 55*; Cycloheximide cs: 43*

How did CCC1CN(Cc2cn[nH]c2-c2ccc(F)cc2)Cc2cc(OC)ccc2O1 (configuration not stated) do in these assays?
VACV mCherry inh: -13%; VACV Venus inh: -16%
